Test [1] in a line: qHTS assay to identify small molecule antagonists of the thyroid receptor (TR) signaling pathway - cell viability counter screen (AID 743064). Further: nearly all actives have a fitted effect of over 50% in size. In a few lines: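 Compounds were tested on GH3.TRE-Luc cells in the presence of T3 at 1 nM final. Following 23.5 h at 37 °C, cell viability was quantified by CellTiter-Fluor.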
A general note: In qHTS, concentration-response curves come from the screen itself.

The test system of test [2] is thyroid hormone receptor (rat, GH3 cells). The test is described as follows: qHTS assay to identify small molecule agonists of the thyroid receptor (TR) signaling pathway (AID 743066; calls by dose curve).
The target of test [3] is Estrogen receptor (Homo sapiens) (UniProt P03372). Description: qHTS assay to identify small molecule antagonists of the estrogen receptor alpha (ER-alpha) signaling pathway (AID 743069; active means well fitted curve in the direction sought with a large enough effect in the signal ratio in the repeat runs, not every such curve was filed as active; the % refers to the signal ratio). The gist of the method:
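Compound effects are measured against 17beta-estradiol stimulation in HEK293 cells with a UAS-controlled beta-lactamase reporter for ER-alpha. Exposure lasts 18 hr at 37C; LiveBLAzer B/G FRET substrate follows for 2 hr at room temperature.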

Test [4] is described as follows: qHTS assay to identify small molecule antagonists of the estrogen receptor alpha (ER-alpha) signaling pathway - cell viability counter screen (AID 743074; calls by dose curve;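 further: HEK293 cells carrying ER-alpha-UAS-bla reporter stimulated with 17beta-estradiol; nearly all actives have a fitted effect of over 45% in size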).
Test [5] has as its target Estrogen receptor (Homo sapiens) (UniProt P03372). Description: qHTS assay to identify small molecule agonists of the estrogen receptor alpha (ER-alpha) signaling pathway (AID 743075; calls by dose curve).
The target is the same in test [6]. The test is described as follows: qHTS assay to identify small molecule agonists of the estrogen receptor alpha (ER-alpha) signaling pathway using the BG1 cell line (AID 743079). Further: nearly all actives have a fitted effect of over 20% in size.
Test [7] can be described thus: qHTS assay to identify small molecule antagonists of the estrogen receptor alpha (ER-alpha) signaling pathway using the BG1 cell line (AID 743080; calls by dose curve;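 further: BG1 cells stimulated with 17beta-estradiol alongside compound; nearly all actives have a fitted effect of over 25% in size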; further: potency means the concentration at half of the fitted maximal effect). The gist of the method: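 Luciferase inhibition measured with ONE-Glo after 30 min at RT in BG1Luc4E2 cells given test compounds and 17beta-estradiol for 21.5 h at 37 C; CellTiter-Fluor viability read in the same wells beforehand.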

Test [8] can be described thus: qHTS assay to identify small molecule antagonists of the estrogen receptor alpha (ER-alpha) signaling pathway using the BG1 cell line - cell viability counter screen (AID 743081).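 Further: compound given together with 17beta-estradiol as the ER stimulus; series mostly up to about 70 µM; nearly all actives have a fitted effect of over 45% in size.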
In a further test the target is Aromatase (Homo sapiens) (UniProt P11511). The test is described as follows: qHTS assay to identify aromatase inhibitors (AID 743083). Further: series mostly up to about 70 µM; nearly all actives have a fitted effect of over 55% in size.
Aromatase (Homo sapiens), sequence (P11511 whole entry, looked up): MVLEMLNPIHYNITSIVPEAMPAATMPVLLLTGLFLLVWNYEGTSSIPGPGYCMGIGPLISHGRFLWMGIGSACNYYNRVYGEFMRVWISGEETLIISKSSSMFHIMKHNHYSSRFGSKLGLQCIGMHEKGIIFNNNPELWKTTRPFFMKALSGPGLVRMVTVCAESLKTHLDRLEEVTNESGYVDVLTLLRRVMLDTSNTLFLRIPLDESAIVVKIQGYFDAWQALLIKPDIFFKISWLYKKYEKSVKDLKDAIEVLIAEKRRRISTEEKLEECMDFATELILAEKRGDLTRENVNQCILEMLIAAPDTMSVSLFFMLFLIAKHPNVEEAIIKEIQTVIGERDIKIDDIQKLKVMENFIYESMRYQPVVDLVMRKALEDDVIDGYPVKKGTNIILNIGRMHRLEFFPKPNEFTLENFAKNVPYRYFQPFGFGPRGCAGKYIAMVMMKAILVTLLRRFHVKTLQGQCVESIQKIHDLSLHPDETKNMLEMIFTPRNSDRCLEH
The nature of test [9]: qHTS assay to identify aromatase inhibitors - cell viability counter screen (AID 743084).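 Further: cells stimulated with testosterone during compound exposure; nearly all actives have a fitted effect of over 55% in size.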
Test [10] in a line: qHTS assay to identify small molecule that activate the aryl hydrocarbon receptor (AhR) signaling pathway - cell viability counter screen (AID 743086). Further: series mostly up to about 70 µM; nearly all actives have a fitted effect of over 45% in size. In a few lines: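 Cytotoxicity counter screen: CellTiter-Fluor signal (30 min, 37 C) in 4000 HepG2 cells/well carrying the DRE-luciferase reporter, following 24 h compound exposure at 37 C.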
Test [11] addresses Peroxisome proliferator-activated receptor gamma (Homo sapiens) (UniProt P37231). The test is described as follows: qHTS assay to identify small molecule agonists of the peroxisome proliferator-activated receptor gamma (PPARg) signaling pathway (AID 743094; active means well fitted activation curve with a large enough effect in the signal ratio in the repeat runs, not every such curve was filed as active; the % refers to the signal ratio). In a few lines: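 Quantitative HTS agonist mode: stable HEK293H line with UAS-beta-lactamase reporter under PPARg control, 17 h compound exposure at 37C, fluorescence after 1 h FRET substrate loading at room temperature.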

Test [12] is described as follows: qHTS assay to identify small molecule antagonists of the peroxisome proliferator-activated receptor gamma (PPARg) signaling pathway - cell viability counter screen (AID 743194). Further: nearly all actives have a fitted effect of over 55% in size. The gist of the method: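 Viability was measured as CellTiter-Glo luminescence in GeneBLAzer PPARg UAS-bla HEK293H cells. These cells had been exposed 17 h at 37 C to compounds together with rosiglitazone at 50 nM final, with the beta-lactamase readout taken in the same wells.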

The nature of test [13]: qHTS assay for small molecule agonists of the antioxidant response element (ARE) signaling pathway (AID 743202; active means well fitted activation curve with a large enough effect in the signal ratio in the repeat runs, not every such curve was filed as active; the % refers to the signal ratio; further: potency means the concentration at half of the fitted maximal effect). In a few lines: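 An ARE-responsive beta-lactamase gene stably integrated in HepG2 cells serves as reporter. After 5 h plating and 16 h compound incubation at 37 C, fluorescence of the B/G FRET substrate was measured.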
Test [14] in a line: qHTS assay for small molecule activators of the heat shock response signaling pathway - cell viability counter screen (AID 743209). Further: nearly all actives have a fitted effect of over 50% in size. The gist of the method: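 First, HSE-bla HeLa cells were seeded at 1500 cells/well and kept overnight at 37 C. Next, compounds were pinned in and incubated 5 h. After the FRET substrate step, CellTiter-Glo was added and luminescence read 30 min later.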

The nature of test [15]: qHTS assay for small molecule activators of the heat shock response signaling pathway (AID 743210; active means well fitted activation curve with a large enough effect in the signal ratio in the repeat runs, with a control signal flat, not every such curve was filed as active; the % refers to the signal ratio;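 further: HeLa cells with beta-lactamase reporter driven by heat shock elements; series mostly up to about 63 µM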). In a few lines: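 In HSE-bla HeLa cells, 5 h compound incubation (37 C) precedes addition of LiveBLAzer B/G substrate; after 2.5 h at room temperature, fluorescence intensity indicates reporter induction.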
The nature of test [16]: qHTS assay to identify small molecule antagonists of the thyroid receptor (TR) signaling pathway (AID 743065). Further: series mostly up to about 70 µM; nearly all actives have a fitted effect of over 55% in size. In a few lines:
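Antagonism measured as loss of luciferase signal in GH3 cells stably carrying a TRE-luciferase reporter, co-treated with compound and T3 (1 nM final) for 23.5 h at 37 C. Viability was read in the same well by CellTiter-Fluor.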

Test [17] addresses Aryl hydrocarbon receptor (Homo sapiens) (UniProt P35869). Description: qHTS assay to identify small molecule that activate the aryl hydrocarbon receptor (AhR) signaling pathway (AID 743085). Further: nearly all actives have a fitted effect of over 15% in size. Further: potency means the concentration at half of the fitted maximal effect.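 On activation: HG2L7.5c1 human HepG2 liver cells with stably integrated DRE-driven firefly reporter; series mostly up to about 70 µM.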 The gist of the method:
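24 h compound exposure, 37C, HepG2-derived HG2L7.5c1 cells with DRE-responsive luciferase. Readouts: fluorescence viability, then luminescence at room temperature after 30 min.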

The target in test [18] is Peroxisome proliferator-activated receptor gamma (Homo sapiens) (UniProt P37231). The test is described as follows: qHTS assay to identify small molecule antagonists of the peroxisome proliferator-activated receptor gamma (PPARg) signaling pathway (AID 743191; calls by dose curve; further: series mostly up to about 63 µM; nearly all actives have a fitted effect of over 30% in size). The gist of the method:
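Beta-lactamase reporter under UAS control in HEK293H PPARg-bla cells; compound treatment 17 h at 37C. Read-out: fluorescence intensity after 1 h room-temperature incubation with LiveBLAzer B/G FRET substrate.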

A short description of test [19]: qHTS assay for small molecule agonists of the antioxidant response element (ARE) signaling pathway - cell viability counter screen (AID 743203; calls by dose curve; further: nearly all actives have a fitted effect of over 55% in size). The gist of the method: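 Seeded at 2,000 cells/well, ARE-bla HepG2 cells were incubated 5 hrs before compound addition. After 16 hrs of treatment at 37C with 5% CO2, CellTiter-Glo reagent was added and luminescence read 30 min later.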

Records with an inconclusive call do not appear. The source made the active and inactive calls. Unless noted, the call rests on the fitted dose curve; in most records, active means well fitted curve in the direction sought with a large enough effect in the repeat runs; inconclusive means weak or mixed curves; inactive means no such curve, though single readings can be large; an effect the other way counts as inactive or inconclusive.

Aryl hydrocarbon receptor (Homo sapiens), sequence (P35869 whole entry, looked up): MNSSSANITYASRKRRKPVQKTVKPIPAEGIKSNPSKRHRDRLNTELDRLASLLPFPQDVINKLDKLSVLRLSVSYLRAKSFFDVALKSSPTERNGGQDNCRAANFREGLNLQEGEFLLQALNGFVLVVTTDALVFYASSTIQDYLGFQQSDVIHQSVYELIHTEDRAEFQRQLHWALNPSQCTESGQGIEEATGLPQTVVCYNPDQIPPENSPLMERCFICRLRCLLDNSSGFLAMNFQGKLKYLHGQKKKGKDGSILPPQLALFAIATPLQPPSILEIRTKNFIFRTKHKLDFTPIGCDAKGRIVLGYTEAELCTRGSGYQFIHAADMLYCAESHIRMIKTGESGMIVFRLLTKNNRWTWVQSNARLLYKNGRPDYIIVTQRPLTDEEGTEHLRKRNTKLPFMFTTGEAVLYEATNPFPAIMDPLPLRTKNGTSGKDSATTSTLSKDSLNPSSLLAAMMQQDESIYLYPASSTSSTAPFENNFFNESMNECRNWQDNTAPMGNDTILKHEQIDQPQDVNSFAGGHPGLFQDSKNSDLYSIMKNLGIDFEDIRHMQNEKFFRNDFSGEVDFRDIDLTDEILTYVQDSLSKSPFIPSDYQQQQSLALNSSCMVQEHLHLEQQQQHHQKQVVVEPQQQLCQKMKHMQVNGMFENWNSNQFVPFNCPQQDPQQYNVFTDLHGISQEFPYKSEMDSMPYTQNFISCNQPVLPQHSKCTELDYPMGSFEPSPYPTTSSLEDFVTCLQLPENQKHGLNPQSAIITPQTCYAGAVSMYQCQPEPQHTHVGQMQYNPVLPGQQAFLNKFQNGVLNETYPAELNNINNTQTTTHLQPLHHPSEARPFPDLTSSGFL
Peroxisome proliferator-activated receptor gamma (Homo sapiens), sequence (P37231 whole entry, looked up): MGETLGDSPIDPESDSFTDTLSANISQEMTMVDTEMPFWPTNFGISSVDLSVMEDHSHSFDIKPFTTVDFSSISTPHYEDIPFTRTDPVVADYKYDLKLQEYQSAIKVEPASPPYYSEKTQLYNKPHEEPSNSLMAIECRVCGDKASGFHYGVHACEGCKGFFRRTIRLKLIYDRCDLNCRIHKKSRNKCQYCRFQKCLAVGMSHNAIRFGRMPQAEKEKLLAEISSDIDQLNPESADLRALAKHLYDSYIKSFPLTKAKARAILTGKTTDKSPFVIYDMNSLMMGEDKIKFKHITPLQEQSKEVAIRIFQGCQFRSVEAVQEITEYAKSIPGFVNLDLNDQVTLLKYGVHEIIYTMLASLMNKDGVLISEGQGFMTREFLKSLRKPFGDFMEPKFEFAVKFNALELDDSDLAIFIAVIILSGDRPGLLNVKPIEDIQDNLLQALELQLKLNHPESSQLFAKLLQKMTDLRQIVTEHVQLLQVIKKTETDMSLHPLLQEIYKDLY
Estrogen receptor (Homo sapiens), sequence (P03372 whole entry, looked up): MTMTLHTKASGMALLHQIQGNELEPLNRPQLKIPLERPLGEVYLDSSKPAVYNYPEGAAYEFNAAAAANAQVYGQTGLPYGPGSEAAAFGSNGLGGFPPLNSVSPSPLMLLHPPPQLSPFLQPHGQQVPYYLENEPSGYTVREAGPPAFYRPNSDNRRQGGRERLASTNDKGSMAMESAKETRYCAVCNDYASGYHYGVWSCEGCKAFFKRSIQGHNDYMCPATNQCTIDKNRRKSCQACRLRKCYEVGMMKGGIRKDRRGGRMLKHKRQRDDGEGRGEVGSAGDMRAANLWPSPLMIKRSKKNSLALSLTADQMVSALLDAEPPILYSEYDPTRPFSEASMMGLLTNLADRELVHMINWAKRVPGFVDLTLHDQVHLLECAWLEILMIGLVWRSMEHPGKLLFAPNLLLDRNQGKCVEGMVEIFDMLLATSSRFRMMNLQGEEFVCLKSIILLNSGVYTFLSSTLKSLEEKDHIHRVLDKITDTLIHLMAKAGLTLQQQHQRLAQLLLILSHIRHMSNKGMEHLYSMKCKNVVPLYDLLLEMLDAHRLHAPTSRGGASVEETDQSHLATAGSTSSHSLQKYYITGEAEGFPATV

Turning to `COC(=O)[C@@H]1[C@H]2C[C@H]3c4[nH]c5ccccc5c4CCN3C[C@@H]2CC[C@@H]1O`, the Potency entry (in test [1]; in [6]; in [7]; with Aromatase (Homo sapiens); in test [9]; in test [10]) was “inactive” each time. The Potency entry in test [13] was “inactive”. The outcome in test [2], in test [3], in test [4], in [5], in test [8] and in test [11] was inactive. Also, the call in [12], in test [14] and in test [15] was inactive.

For `CC(=O)NCCCCCC(=O)O`, the Potency result (in [16]; in test [6]; in test [7]; with Aromatase (Homo sapiens); in [9]; in test [17]) was “inactive” in each case. Also, the Potency result in test [10], in [18] and in test [13] was “inactive” in each case. The result in test [2], in [3], in [4], in [5], in test [8] and in test [11] was inactive. Besides, the outcome in test [12], in test [19] and in [14] was inactive.

Consider `Cc1ccccc1N=O`, for which the Potency result in test [1], in test [16] and in [10] was “inactive” throughout. Further, the call in test [2], in test [4], in [8], in test [12], in test [19] and in test [14] was inactive. Besides, in test [15], the call was inactive.

Take `C[C@H](N)[C@H](O)c1cccc(O)c1`: the Potency entry (in test [1]; in test [6]; in test [7]; in the test with Aromatase (Homo sapiens); in test [9]; in test [17]) was “inactive” each time. In addition, the Potency entry in test [18] and in test [13] was “inactive” throughout. Further, the result in [3], in test [4], in [5], in [8], in test [11] and in test [12] was inactive. The outcome in test [19], in test [14] and in [15] was inactive.

As for `C[C@@H](Oc1ccc(CNC(=O)c2cccnc2Oc2ccc3c(c2)OCO3)c(F)c1)C(=O)O`, the Potency result (in [16]; in [6]; in [7]; with Aromatase (Homo sapiens); in test [9]; in [17]) was “inactive” throughout. Also, the Potency result in test [10], in [18] and in [13] was “inactive” each time. For the same molecule, the outcome in [2], in test [3], in [4], in test [5], in test [8] and in test [11] was inactive. The result in [12], in test [19] and in [14] was inactive.

As to `CN(C)CCOCCO`, the Potency entry (in test [16]; in test [6]; in test [7]; with Aromatase (Homo sapiens); in test [9]; in [17]) was “inactive” in each case. The Potency result in test [10], in [18] and in test [13] was “inactive” in each case. Moreover, the molecule was called inactive in [2], in test [3], in test [4], in test [5], in test [8] and in test [11]. Besides, the result in [12], in test [19], in test [14] and in test [15] was inactive.

With `O=C(Nc1ccc(Cl)c(Cl)c1)C1CC1`, the Potency entry (in test [1]; in the test with Aromatase (Homo sapiens); in test [9]; in test [10]; in [18]) was “inactive” throughout. In addition, the molecule was called inactive in test [2], in [3], in test [5], in test [8], in test [11] and in test [19]. The molecule was called inactive in test [14] and in test [15]. The Potency was 21.1 µM (active) in test [7], 29.8 µM (active) in test [17] and 15 µM (active) in [13].

With `Cc1ccc(C=O)cc1C`, the Potency result (in [1]; in [6]; in [7]; with Aromatase (Homo sapiens); in test [9]; in [17]) was “inactive” each time. The Potency result in test [10], in [18] and in [13] was “inactive” each time. Further, the molecule was called inactive in [3], in test [4], in test [5], in test [8], in test [11] and in [19]. For the same molecule, the molecule was classed as inactive in test [14] and in test [15].
